Source: PubChem (National Center for Advancing Translational Sciences (NCATS))
KAT2A inh = blocks human GCN5L2 histone acetyltransferase; Q92830; GCN5L2 HAT assay, ThioGlo1 CoA-SH fluorescence; Potency, µM (titrated, usually from 58.9 µM), most hits filed as inhibitors; 390,000 tested, 0.21% active
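Fluorescence readout, Ex340nm/Em540nm: ThioGlo1 (50uM final) reacts with free CoA thiol released as 20nM GCN5L2 acetylates H3(1-25) peptide (75uM) using acetyl-CoA (70uM). Compound and enzyme sat 15 min beforehand; 20 min room-temperature reaction.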
POLI inh = blocks human DNA polymerase iota activity. Pol iota fluorescent replication assay, 10 min. Potency, µM (series often up to 115 µM), actives largely listed as inhibitors. Q9UNA4. 390,000 tested, 1% active. AID 588590
Target sequence (Q9UNA4 whole entry, looked up): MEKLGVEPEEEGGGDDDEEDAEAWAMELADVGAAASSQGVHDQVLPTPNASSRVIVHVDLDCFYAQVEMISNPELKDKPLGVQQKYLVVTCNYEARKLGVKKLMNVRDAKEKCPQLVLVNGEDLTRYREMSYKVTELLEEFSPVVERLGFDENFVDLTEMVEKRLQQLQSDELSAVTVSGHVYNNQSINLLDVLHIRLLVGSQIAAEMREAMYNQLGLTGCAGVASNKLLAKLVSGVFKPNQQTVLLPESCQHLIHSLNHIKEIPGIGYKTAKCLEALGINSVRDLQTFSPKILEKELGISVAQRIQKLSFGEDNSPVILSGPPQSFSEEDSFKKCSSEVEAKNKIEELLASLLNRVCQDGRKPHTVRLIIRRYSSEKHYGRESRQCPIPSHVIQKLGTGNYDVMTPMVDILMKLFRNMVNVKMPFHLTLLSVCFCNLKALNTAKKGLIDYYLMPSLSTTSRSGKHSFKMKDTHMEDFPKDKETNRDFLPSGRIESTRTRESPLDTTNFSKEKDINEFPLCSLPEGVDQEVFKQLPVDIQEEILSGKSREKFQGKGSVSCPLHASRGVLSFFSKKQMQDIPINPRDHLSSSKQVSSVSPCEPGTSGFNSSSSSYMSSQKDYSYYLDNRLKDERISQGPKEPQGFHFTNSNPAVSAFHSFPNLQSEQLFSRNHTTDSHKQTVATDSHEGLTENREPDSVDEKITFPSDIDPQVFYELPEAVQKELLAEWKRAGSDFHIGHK
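Fluorescent replication assay read twice, at 0 min and 10 min after adding 50 nM (final) substrate. Enzyme (10 nM) and compounds were first incubated 15 min at room temperature; enzyme-free buffer wells were negative controls.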
Pol kappa inh = blocks human DNA polymerase kappa activity; 400,000 tested, 0.53% active; Potency, µM (series often up to 107 µM), hits mostly inhibitors; purified Pol kappa, fluorescent DNA synthesis assay, 10 min; Q9UBT6
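Inhibition of 10 nM Pol kappa is measured by a fluorescent read-out at 0 and 10 min following addition of 50 nM substrate (final), with a 15-min room-temperature compound preincubation.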
Pol eta inh = inhibitors of human DNA polymerase eta; Q9Y253; recombinant Pol eta, fluorescent DNA replication assay; Potency, µM (doses to about 114 µM), hits mostly inhibitors; 390,000 tested, 1.2% active
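Fluorescent replication assay: 50 nM final substrate added after a 15 min room-temperature compound preincubation with 10 nM enzyme. Signal taken at 0 min and again at 10 min.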
POLB inh = blocks human DNA polymerase beta activity | P06746 | AID 485314 | Pol beta primer extension/strand displacement, fluorescence kinetic | 340,000 tested, 1.3% active | Potency, µM (doses to about 114 µM), actives largely listed as inhibitors
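10 nM enzyme + cpd, 15 min RT; start with substrate 50 nM final; read 0 min and after 10 min RT. Corrected, normalized data; 4-parameter Hill curve fit.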
GLS inhibitor = inhibitors of human glutaminase (GLS); Potency, µM (doses to about 45.5 µM), hits mostly inhibitors; GLS enzymatic activity, qHTS titration; 410,000 tested, 0.21% active; O94925; AID 624170
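Enzyme dispensed in phosphate buffer (45 mM, pH 8.2, 0.02% Tween-20), compounds pinned in, then 1 mM L-glutamine solution and the glutamate oxidase–HRP–Amplex Red mix added; fluorescence read immediately and again after 30 min at room temperature.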
Hits are given with their value; ! = a repeat was not active; [ ] = another dose, or the depositor's remark. An excerpt weighted towards active compounds, which were near 2.4% of everything screened. Calls come from the whole dose curve; as a rule, active = well fitted inhibition curve with a large enough effect; inconclusive = small, poorly fitted or top-dose-only effect, or another doubt; inactive = no such curve, though single readings can be large or run the other way.

Results for COc1cccc(C(C[N+](=O)[O-])c2c(C)[nH]n(-c3ccccc3)c2=O)c1 (stereo unspecified) ?
KAT2A inh: inactive; POLI inh: 2.5µM; Pol kappa inh: inactive; Pol eta inh: inactive; POLB inh: inactive; GLS inhibitor: inconclusive

How did Cc1oc(C)c2c(=O)cc(-c3ccc4c(c3)OCO4)cc(OC(=O)c3cccc(Cl)c3)c12 do in these assays?
KAT2A inh: inactive; POLI inh: inconclusive; Pol kappa inh: inconclusive; Pol eta inh: inconclusive; POLB inh: inactive; GLS inhibitor: inactive

Results for Nc1ccc(OC(=O)Nc2ccc(O)cc2)cc1 ?
KAT2A inh: inactive; POLI inh: 20µM; Pol kappa inh: inactive; Pol eta inh: inactive; POLB inh: inactive; GLS inhibitor: 14µM

What do the screens show for `O=C(CCN1C(=O)c2ccccc2C1=O)NCc1ccco1`?
KAT2A inh: inactive; POLI inh: 50.1µM; Pol kappa inh: inactive; Pol eta inh: inconclusive; POLB inh: inactive; GLS inhibitor: inactive

Results for O=C1CC(c2nc(-c3ccccc3)no2)CN1c1ccc2c(c1)OCCO2 (stereo unspecified) ?
KAT2A inh: inactive; POLI inh: inactive; Pol kappa inh: inactive; Pol eta inh: inactive; POLB inh: inactive; GLS inhibitor: inactive

Results for CCOC(=O)c1noc2ncn(CC(=O)Nc3ccc(OC)c(Cl)c3)c(=O)c12 ?
KAT2A inh: inactive; POLI inh: inactive; Pol kappa inh: inactive; Pol eta inh: inactive; POLB inh: inconclusive; GLS inhibitor: inactive

Results for Cc1ccccc1OCC(=O)Nc1nnc(S(=O)(=O)N2CCCCCC2)s1 ?
KAT2A inh: inactive; POLI inh: inactive; Pol kappa inh: inactive; Pol eta inh: inactive; POLB inh: inactive; GLS inhibitor: inactive

What do the screens show for `COc1cccc(C2CC(=O)N3CN(c4cccc(Cl)c4C)CSC3=C2C#N)c1OC` (stereo unspecified)?
KAT2A inh: 22µM; POLI inh: inactive; Pol kappa inh: inactive; Pol eta inh: inactive; POLB inh: inactive; GLS inhibitor: inactive

How did COC1=CC(=O)c2ccccc2C1=O do in these assays?
KAT2A inh: inactive; POLI inh: 14.1µM; Pol kappa inh: inactive; Pol eta inh: inconclusive; GLS inhibitor: inactive

What do the screens show for `CCCCCCCCCCCCCCCCCC(=O)OCC(C)O` (stereo unspecified)?
KAT2A inh: inactive; Pol kappa inh: inconclusive; GLS inhibitor: inactive

How did CC(C)(C)c1ccc(C(=O)N/C(=C\c2ccco2)C(=O)Nc2ccccc2C(=O)O)cc1 do in these assays?
KAT2A inh: inconclusive; POLI inh: inconclusive; Pol kappa inh: inconclusive; Pol eta inh: 35µM; POLB inh: inconclusive; GLS inhibitor: inactive

What do the screens show for `CCCC(=O)Nc1ccc(NC(=O)c2ccccc2OC)cn1`?
KAT2A inh: 2.2µM; POLI inh: inactive; Pol kappa inh: inactive; Pol eta inh: inactive; POLB inh: inactive; GLS inhibitor: inactive

What do the screens show for `CC(=O)N1CCc2c(sc(NC(=O)c3ccc([N+](=O)[O-])o3)c2C(N)=O)C1`?
Pol eta inh: 50µM; GLS inhibitor: inactive

How did Oc1ccc(NCc2ccccc2OCc2ccccc2F)cc1 do in these assays?
KAT2A inh: inactive; POLI inh: 10µM; Pol kappa inh: inactive; Pol eta inh: 50µM!; POLB inh: inactive; GLS inhibitor: inactive

Results for O=C(N/N=C/c1ccc(-c2ccccc2[N+](=O)[O-])o1)c1cncc(Br)c1 ?
KAT2A inh: inactive; POLI inh: inactive; Pol kappa inh: inactive; Pol eta inh: inactive; POLB inh: inactive; GLS inhibitor: inactive

What do the screens show for `Cc1ccc(S(=O)(=O)NN2C(=O)/C(=C/c3cccs3)SC2=S)cc1`?
KAT2A inh: inactive; POLI inh: inactive; Pol kappa inh: inactive; Pol eta inh: inactive; POLB inh: inactive; GLS inhibitor: inactive

Results for Cn1cc(C(=O)[C@@H]2CCc3[nH]cnc3C2)c2ccccc21 ?
KAT2A inh: inactive; Pol kappa inh: inactive[19.4 µM]; GLS inhibitor: inactive

How did CN(C(=S)NC(=O)c1ccc(Cl)cc1)C1CCCCC1 do in these assays?
KAT2A inh: inactive; POLI inh: inconclusive; Pol kappa inh: inactive; Pol eta inh: inconclusive; POLB inh: 11µM; GLS inhibitor: inactive

What do the screens show for `COC(=O)N/N=C(C)/C=C/c1ccccc1`?
POLI inh: 89µM; Pol kappa inh: inconclusive; Pol eta inh: inactive; GLS inhibitor: inactive

How did Cc1cc(C)c(NC(=O)CSc2ncc(S(=O)(=O)c3ccc(C(C)(C)C)cc3)c(=O)[nH]2)c(C)c1 do in these assays?
KAT2A inh: inactive; POLI inh: inactive; Pol kappa inh: inactive; Pol eta inh: inactive; POLB inh: inactive; GLS inhibitor: inactive

How did Cc1[nH]n(C(N)=S)c(=O)c1N=Nc1ccc([N+](=O)[O-])cc1Cl do in these assays?
KAT2A inh: inactive; POLI inh: 40µM; Pol kappa inh: inactive; Pol eta inh: inactive; POLB inh: inactive; GLS inhibitor: inactive

How did COc1cccc(/C=c2/[nH]c(=O)/c(=C\c3cccc(OC)c3OC)[nH]c2=O)c1OC do in these assays?
POLI inh: inactive; Pol kappa inh: inactive

What do the screens show for `CCc1sc(-c2cc3ccccc3oc2=O)nc1-c1ccc(C)cc1`?
POLI inh: inactive; Pol kappa inh: inactive

What do the screens show for `O=C(O)Cc1sc(Nc2ccccc2Cl)nc1-c1ccccc1`?
KAT2A inh: inactive; POLI inh: inconclusive; Pol kappa inh: inactive; Pol eta inh: inactive; POLB inh: inactive; GLS inhibitor: inactive

What do the screens show for `CN(C)C1C(=O)C(C(N)=O)C(=O)C2(O)C(=O)C3C(=O)c4c(O)ccc(Cl)c4C(O)C3CC12` (stereo unspecified)?
KAT2A inh: inactive; Pol kappa inh: 35µM

How did O=C(CSc1nnc(-c2ccccc2)o1)c1nnc(-c2ccccc2)o1 do in these assays?
KAT2A inh: inactive; POLI inh: inactive; Pol kappa inh: inactive; Pol eta inh: 20µM; POLB inh: inactive; GLS inhibitor: inactive

How did Cc1ccc(NC(=O)C(c2ccc(Cl)cc2)N2CCOCC2)cc1 (stereo unspecified) do in these assays?
KAT2A inh: inactive; POLI inh: inactive; Pol kappa inh: inactive; Pol eta inh: inactive; POLB inh: inactive; GLS inhibitor: inactive

Results for Cc1cnc(C=NNC(N)=S)c2cccc(N)c12 ?
POLI inh: 2.24µM; Pol kappa inh: inconclusive; Pol eta inh: 5.01µM; GLS inhibitor: inactive
